PubChem BioAssay AID602379 (National Center for Advancing Translational Sciences (NCATS), 2012)
Active and inactive are the calls of the source. The call rests on the fitted dose curve; in most records, active means well fitted curve in the direction sought with a large enough effect; inactive means no such curve, though single readings can be large or run the other way.

What follows are molecules tested against Pyruvate kinase PKLR (Homo sapiens) (UniProt P30613) (assay: qHTS for Activators of Human Muscle Isoform Pyruvate Kinase: Extended Characterization against Liver Pyruvate Kinase). Conditions: purified hPK-L, ATP via Kinase-Glo luminescence, 1 h; series mostly up to 57.3 µM; activity change, positive = activation: at the top concentration.
Chain of Pyruvate kinase PKLR (Homo sapiens) (P30613 whole entry, looked up, canonical isoform): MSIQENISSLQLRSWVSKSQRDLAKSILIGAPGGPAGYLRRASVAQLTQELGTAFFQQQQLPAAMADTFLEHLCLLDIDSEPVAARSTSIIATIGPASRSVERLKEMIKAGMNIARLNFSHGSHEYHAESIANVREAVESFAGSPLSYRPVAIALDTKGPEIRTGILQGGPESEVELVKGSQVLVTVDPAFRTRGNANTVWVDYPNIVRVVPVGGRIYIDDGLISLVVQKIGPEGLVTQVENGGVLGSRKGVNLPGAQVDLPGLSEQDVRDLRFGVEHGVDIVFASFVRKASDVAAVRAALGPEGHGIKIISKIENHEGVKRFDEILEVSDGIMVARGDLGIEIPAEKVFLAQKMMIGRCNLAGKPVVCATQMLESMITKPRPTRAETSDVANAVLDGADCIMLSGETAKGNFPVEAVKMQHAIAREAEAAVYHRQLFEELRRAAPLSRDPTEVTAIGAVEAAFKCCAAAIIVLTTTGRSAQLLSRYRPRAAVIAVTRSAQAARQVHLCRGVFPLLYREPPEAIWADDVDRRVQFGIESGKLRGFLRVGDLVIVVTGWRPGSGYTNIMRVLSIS
Protocol: Human pyruvate kinase liver (hPK-L) enzyme was supplied as a highly purified (>95% pure) preparation from Harvard Medical School and assayed for its ability to generate ATP from ADP using phosphoenolpyruvate (PEP) as a substrate. ATP generation was detected in a coupled reaction by luciferase-mediated luminescence, an ATP-dependent process. Pyruvate kinase substrates, PEP and ADP, were present in the assay at Km and approximately 10-fold below Km respectively. The enzyme was assayed at an intermediate level of activity to screen for both inhibitors and activators. NIH Chemical Genomics Center [NCGC] NIH Molecular Libraries Probe Centers Network [MLPCN] MLPCN Grant: MH085679 Assay Submitter (PI): Matthew G. Vander Heiden, Harvard Medical School
Three uL of substrate mix (at r.t.) in assay buffer (50 mM Imidazole pH7.2, 50 mM KCl, 7 mM MgCl2, 0.01% Tween 20, 0.05% BSA) was dispensed into white solid bottom 1,536 well microtiter plates so that the final concentrations of substrates in the assay were 0.1 mM ADP and 0.5 mM PEP. 23 nL of compound were delivered by a pin tool and 1 uL of enzyme mix (final concentration of 0.1 nM) in assay buffer (4 degree Celsius) was added. Plates were incubated at room temperature for 1 hour. Two uL of detection mix (Kinase-Glo, Promega; at 4 degree Celsius protected from light) was added and luminescence read by a ViewLux (Perkin Elmer) at 1 second exposure/plate. Data were normalized to the uninhibited (row 31). Additionally, a no enzyme and 5-fold enzyme control was dispensed in row 32, split equally between the two conditions.

Activity change, positive = activation, inactive:
Cc1cc2c(s1)c1cnn(Cc3c(Cl)ccc(C)c3F)c(=O)c1n2C 13.2%
COc1cccc(Cn2ncc3c4sc(S(C)=O)cc4n(C)c3c2=O)c1 (stereo not given) 5.38%
Cc1cc2c(s1)c1cnn(Cc3cc(F)ccc3F)c(=O)c1n2C 5.89%
Cc1cc2c(s1)c1cnn(Cc3cc(F)c(F)cc3F)c(=O)c1n2C 5.78%
Cc1cc2c(s1)c1cnn(Cc3ccc(F)cc3F)c(=O)c1n2C 5.82%
